Among the test systems are SR leukemia; RPMI-8226 leukemia; OVCAR-8 ovarian; OVCAR-5 ovarian; OVCAR-4 ovarian; SK-OV-3 ovarian; IGROV1 ovarian; OVCAR-3 ovarian; HS 578T breast; NCI/ADR-RES ovarian; T-47D breast; BT-549 breast; MDA-MB-435 melanoma; SW-620 colon; MCF7 breast; HCT-116 colon; HCC-2998 colon; KM12 colon.
Experiment in all cases: NCI-60 one-dose screen, 48 h (100 = growth as untreated, 0 = no growth, -100 = all killed)
Conditions in all cases: 10 µM unless noted

Compounds without any hit were thinned out: in the full panel of roughly 83,000, 20% have a hit.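 Assay: single dose, 48 h. Readout: percent growth (0 = no net growth; negative = cell death). Active: <10.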 Values without a mark were called inactive. Activity calls are given as the source filed them.

In the case of `CN1C(=O)/C(=C/c2ccc(C(=O)Nc3ncc(Cc4ccc(Cl)cc4)s3)cc2)SC1=S`, the growth in the experiment on SR leukemia is 43.2%; with RPMI-8226 leukemia, 61.3%; in the experiment on OVCAR-8 ovarian it was 60.4%; with OVCAR-5 ovarian it was 58.1%; with OVCAR-4 ovarian, 54.9%; in the experiment on SK-OV-3 ovarian, 58%. Also, the growth is 44.4% in the experiment on IGROV1 ovarian; 27.2% with OVCAR-3 ovarian; 42% in the experiment on HS 578T breast; 37.5% in the experiment with NCI/ADR-RES ovarian; 37.8% in the experiment on T-47D breast; 46.7% with BT-549 breast. The growth in the experiment on MDA-MB-435 melanoma was -32% (active); in the experiment with SW-620 colon it was 28.9%; in the experiment with MCF7 breast, 55.5%; with HCT-116 colon it was 24.2%; with HCC-2998 colon it was 59.3%; with KM12 colon, 21.1%.

On to `COc1cc(/C=C\c2cc(/C=C\c3ccc(O)c(OC)c3)n(C(=O)COc3ccc(Cl)cc3Cl)n2)ccc1O`, for which the growth is 0.0066% (active) with SR leukemia; -6.8% (active) with RPMI-8226 leukemia; 6.52% (active) with OVCAR-8 ovarian; 56.7% in the experiment with OVCAR-5 ovarian; 31.4% in the experiment on OVCAR-4 ovarian; -0.155% (active) in the experiment on SK-OV-3 ovarian. The growth in the experiment on IGROV1 ovarian was 12.5%; in the experiment on OVCAR-3 ovarian, 14%; in the experiment with HS 578T breast, 10.2%; in the experiment with NCI/ADR-RES ovarian it was 21.5%; with T-47D breast, 15%; with BT-549 breast, 1.41% (active). The growth is -12.1% (active) in the experiment on MDA-MB-435 melanoma; 16.7% with SW-620 colon; 4.21% (active) with MCF7 breast; 3.48% (active) in the experiment on HCT-116 colon; 38.5% with HCC-2998 colon; 9.93% (active) in the experiment with KM12 colon.

Take `C#Cc1cccc(Nc2ncnc3ccc(-c4cnc(N)nc4)cc23)c1`: the growth is 40.6% with SR leukemia; 22.8% in the experiment with RPMI-8226 leukemia; 49.6% in the experiment on OVCAR-8 ovarian; 23.1% in the experiment with OVCAR-5 ovarian; 46.1% in the experiment with OVCAR-4 ovarian; -2.3% (active) in the experiment with SK-OV-3 ovarian. Also, the growth in the experiment with IGROV1 ovarian was -26.3% (active); in the experiment with OVCAR-3 ovarian, 24.1%; in the experiment with HS 578T breast it was -7.24% (active); in the experiment on NCI/ADR-RES ovarian, 49.8%; in the experiment with T-47D breast, 5.19% (active); with BT-549 breast, 28.9%. Besides, the growth was 43.2% with MDA-MB-435 melanoma; 60.9% with SW-620 colon; 15.7% in the experiment with MCF7 breast; 47.9% in the experiment with HCT-116 colon; 64.7% with HCC-2998 colon; 68.6% in the experiment on KM12 colon.

For `COc1ccc(-c2nc3c(c(-c4ccccc4)nn3-c3ccccc3)c(-c3ccc(N4CCOCC4)cc3)c2C#N)cc1`, the growth with SR leukemia was 110%; in the experiment on RPMI-8226 leukemia, 89.8%; in the experiment with OVCAR-8 ovarian, 105%; in the experiment on OVCAR-5 ovarian it was 102%; with OVCAR-4 ovarian, 106%; in the experiment on SK-OV-3 ovarian it was 119%. The growth in the experiment on IGROV1 ovarian is 109%; with OVCAR-3 ovarian, 115%; in the experiment on HS 578T breast, 106%; with NCI/ADR-RES ovarian it was 111%; in the experiment on T-47D breast, 94.3%; in the experiment on BT-549 breast, 95.3%. Also, the growth with MDA-MB-435 melanoma is 99.2%; in the experiment with SW-620 colon, 90.4%; with MCF7 breast, 84.6%; in the experiment with HCT-116 colon, 96%; in the experiment with HCC-2998 colon, 108%; with KM12 colon it was 104%.

In the case of `CO/N=C(/C)c1ccc(NC(=O)CSc2nnc(-c3ccncc3)n2-c2ccccc2)cc1`, the growth in the experiment with SR leukemia was 99.6%; with RPMI-8226 leukemia it was 80.8%; in the experiment with OVCAR-8 ovarian, 1.47% (active); with OVCAR-5 ovarian, 79.5%; in the experiment on OVCAR-4 ovarian, -30.7% (active); with SK-OV-3 ovarian, 24.1%. The growth is 33.4% with IGROV1 ovarian; 29.3% with OVCAR-3 ovarian; -0.835% (active) in the experiment with HS 578T breast; 0.0208% (active) with NCI/ADR-RES ovarian; 17.4% in the experiment on T-47D breast; 6.99% (active) with BT-549 breast. Moreover, the growth was 47% with MDA-MB-435 melanoma; 84.2% in the experiment on SW-620 colon; 42% in the experiment on MCF7 breast; 4.38% (active) with HCT-116 colon; 82.3% in the experiment on HCC-2998 colon; 61.9% in the experiment on KM12 colon.

In the case of `CC12CCC3c4ccccc4CCC3(CO1)C2` (configuration not stated), the growth in the experiment with SR leukemia is 99.1%; in the experiment on RPMI-8226 leukemia it was 97.1%; in the experiment on OVCAR-8 ovarian it was 103%; with OVCAR-5 ovarian, 96.3%; with OVCAR-4 ovarian it was 108%; in the experiment with SK-OV-3 ovarian, 98.3%. Besides, the growth with IGROV1 ovarian was 121%; in the experiment on OVCAR-3 ovarian, 115%; in the experiment on HS 578T breast, 93.5%; with NCI/ADR-RES ovarian, 106%; in the experiment on T-47D breast, 101%; in the experiment on BT-549 breast it was 121%. Besides, the growth in the experiment on MDA-MB-435 melanoma was 107%; with SW-620 colon, 106%; in the experiment on MCF7 breast, 97.1%; in the experiment with HCT-116 colon it was 117%; in the experiment with HCC-2998 colon, 94.2%; in the experiment with KM12 colon, 110%.

Consider `Cc1ccc(-c2cc(-c3ccc(Cl)cc3)nc(NC(=O)c3cccnc3)n2)cc1`, for which the growth in the experiment on SR leukemia was 89.1%; with RPMI-8226 leukemia, 86.3%; in the experiment on OVCAR-8 ovarian, 103%; with OVCAR-5 ovarian it was 102%; with OVCAR-4 ovarian it was 100%; with SK-OV-3 ovarian it was 109%. Besides, the growth with IGROV1 ovarian is 102%; with OVCAR-3 ovarian it was 115%; in the experiment with HS 578T breast, 103%; in the experiment on NCI/ADR-RES ovarian, 104%; in the experiment with T-47D breast, 96.3%; in the experiment on BT-549 breast, 117%. Further, the growth is 99.8% in the experiment on MDA-MB-435 melanoma; 102% in the experiment on SW-620 colon; 86.3% in the experiment on MCF7 breast; 98.9% in the experiment on HCT-116 colon; 115% with HCC-2998 colon; 99.8% in the experiment with KM12 colon.

As to `O=C1c2c(c3c4ccccc4[nH]c3c3ccc4ccccc4c23)C(=O)N1CCN1CCCCC1`, the growth in the experiment with SR leukemia was 2.17% (active); in the experiment with RPMI-8226 leukemia, 9.02% (active); in the experiment with OVCAR-8 ovarian it was 25.6%; in the experiment with OVCAR-5 ovarian, 74.8%; in the experiment on OVCAR-4 ovarian, 64.8%; in the experiment with SK-OV-3 ovarian, 53.7%. Besides, the growth is 52.8% in the experiment with IGROV1 ovarian; 51.1% in the experiment on OVCAR-3 ovarian; 90.2% with HS 578T breast; 40.9% with NCI/ADR-RES ovarian; 13.6% in the experiment with T-47D breast; 78.9% with BT-549 breast. Moreover, the growth with MDA-MB-435 melanoma was 67.2%; with SW-620 colon, 30.5%; with MCF7 breast, 17.1%; with HCT-116 colon it was 23.1%; in the experiment on HCC-2998 colon it was -0.0363% (active); in the experiment with KM12 colon, 48%.

As for `CC(=O)N1N=C(c2ccc(Nc3nc(Nc4ccc(Cl)cc4)nc(Nc4ccc(Cl)cc4)n3)cc2)CC1c1ccco1` (configuration not stated), the growth in the experiment with SR leukemia is 64.9%; in the experiment with RPMI-8226 leukemia it was 34.5%; in the experiment on OVCAR-8 ovarian, 83.2%; with OVCAR-5 ovarian, 105%; in the experiment on OVCAR-4 ovarian, 97.3%; in the experiment on SK-OV-3 ovarian, 124%. Besides, the growth was 89.4% with IGROV1 ovarian; 104% in the experiment on OVCAR-3 ovarian; 114% in the experiment on HS 578T breast; 93.5% in the experiment on NCI/ADR-RES ovarian; 67.6% in the experiment with T-47D breast; 104% with BT-549 breast. Also, the growth in the experiment on MDA-MB-435 melanoma was 84.5%; in the experiment on SW-620 colon, 114%; in the experiment on MCF7 breast, 83%; in the experiment with HCT-116 colon it was 91.3%; in the experiment on HCC-2998 colon, 128%; in the experiment with KM12 colon, 92.7%.

The values above are taken from PubChem BioAssay (NCI).
